Laboratory results from PubChem BioAssay AID1159580 (chemical genetic matrix, 2015).
Screen size: about 5,500 compounds; about 2,000 (36%) were called active. Inconclusive results (about 18%) are left out. Cut-off read from the data, not from the text of the source: active = normalized growth mostly below about 0.91 (no sharp cut-off); inconclusive = no clear call, values can overlap the other calls; inactive = mostly above about 0.92. The list shows a part of the results.

Assay: chemical genetic growth profiling, strain panel (AID 1159580);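 note: tested at 20 µM; growth read once vehicle control cultures reached saturation at 30 °C; 1 = growth at the plate median or of vehicle wells; lower values mean less growth of the strain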
Details: growth OD

Measured: normalized growth

COC(=O)c1ccccc1-n1cccc1C(=O)OC
inactive: S. cerevisiae deletion strains, locus YAL013W, strain DEP1, hits give low values 0.981 | S. cerevisiae deletion strains, locus YBR229C, strain ROT2, hits give low values 0.975 | S. cerevisiae deletion strains, locus YDL101C, strain DUN1, hits give low values 0.971 | S. cerevisiae deletion strains, locus YDL134C, strain PPH21, hits give low values 0.997 | S. cerevisiae deletion strains, locus YDR150W, strain NUM1, hits give low values 1.01 | S. cerevisiae deletion strains, locus YEL061C, strain CIN8, hits give low values 0.994 | S. cerevisiae deletion strains, locus YGR078C, strain PAC10, hits give low values 0.982 | S. cerevisiae deletion strains, locus YGR229C, strain SMI1, hits give low values 1.02 | S. cerevisiae deletion strains, locus YHR030C, strain SLT2, hits give low values 1.04 | S. cerevisiae deletion strains, locus YHR087W, strain rtc3, hits give low values 0.96 | S. cerevisiae deletion strains, locus YJL187C, strain SWE1, hits give low values 0.996 | S. cerevisiae deletion strains, locus YJR043C, strain POL32, hits give low values 0.993 | S. cerevisiae deletion strains, locus YJR075W, strain HOC1, hits give low values 1.05 | S. cerevisiae deletion strains, locus YLR039C, strain RIC1, hits give low values 0.97 | S. cerevisiae deletion strains, locus YLR058C, strain SHM2 (second series), hits give low values 0.989 | S. cerevisiae deletion strains, locus YLR085C, strain ARP6, hits give low values 1.03 | S. cerevisiae deletion strains, locus YLR262C, strain YPT6, hits give low values 0.973 | S. cerevisiae deletion strains, locus YML094W, strain GIM5, hits give low values 0.957 | S. cerevisiae deletion strains, locus YMR219W, strain ESC1, hits give low values 0.99 | S. cerevisiae deletion strains, locus YMR263W, strain SAP30, hits give low values 1.02 | S. cerevisiae deletion strains, locus YNL153C, strain GIM3, hits give low values 1 | S. cerevisiae deletion strains, locus YNL298W, strain CLA4 (second series), hits give low values 0.988 | S. cerevisiae deletion strains, locus YNL322C, strain KRE1, hits give low values 0.992 | S. cerevisiae deletion strains, locus YNR030W, strain Alg12, hits give low values 0.973 | S. cerevisiae deletion strains, locus YOL006C, strain TOP1, hits give low values 0.969 | S. cerevisiae deletion strains, locus YPL055C, strain LGE1, hits give low values 0.972 | S. cerevisiae deletion strains, locus YPL241C, strain CIN2, hits give low values 0.969 | S. cerevisiae deletion strains, locus YPR135W, strain CTF4, hits give low values 0.943 | S. cerevisiae strains, strain wild type, hits give low values 0.993
